In PubChem BioAssay (NCATS):
Records with an inconclusive call do not appear. Calls of active or inactive are those of the source. Calls come from the whole dose curve; as a rule, active = well fitted inhibition curve with a large enough effect; inconclusive = small, poorly fitted or top-dose-only effect; inactive = no such curve, though single readings can be large or run the other way.

Experiment: Primary qHTS for inhibitors of La Crosse Virus (LACV) - induced cell death in SH-SY5Y cells (AID 1508616);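 note: top concentration of the series differs between compounds; higher means more rescue of cells from virus-induced death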
Conditions: SH-SY5Y LACV cytopathicity rescue, ATP luminescence, 6 d; series mostly up to 4.29 µM
Procedure, shortened: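 Protection against LACV-induced cell death is scored in SH-SY5Y cells exposed to compounds and virus (0.01 MOI) for 6 days. Data normalized to virus-infected DMSO wells and virus-free DMSO wells.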

Row | Compound | outcome
1 | CCN(CC)C(=O)c1ccc(O)c(OC)c1 | inactive
2 | CC(=O)c1ccc(S(=O)(=O)NC(=O)NC2CCCCC2)cc1 | inactive
3 | CC(=O)N[C@@H](CS)C(=O)O | inactive
4 | CC(=O)CCCCn1c(=O)c2c(ncn2C)n(C)c1=O | inactive
5 | COc1ccc2cccc(CCNC(C)=O)c2c1 | inactive
6 | CCn1cc(C(=O)O)c(=O)c2ccc(C)nc21 | inactive
7 | CCN(CC)CCOC(=O)c1ccc(N)cc1 | inactive
8 | CCN1CCC[C@H]1CNC(=O)c1cc(S(N)(=O)=O)ccc1OC | inactive
9 | CC(=O)O[C@]1(C(C)=O)CC[C@H]2[C@@H]3C=C(Cl)C4=CC(=O)[C@@H]5C[C@@H]5[C@]4(C)[C@H]3CC[C@@]21C | inactive
10 | C[C@@H](O)[C@H]1C(=O)N2C(C(=O)O)=C(S[C@@H]3CN[C@H](C(=O)N(C)C)C3)[C@H](C)[C@H]12 | inactive
11 | O=C(NCCN1CCOCC1)c1ccc(Cl)cc1 | inactive
12 | COc1cccc(-c2cc(=O)c3ccccc3o2)c1N | inactive
13 | COC(=O)[C@@H]1[C@H]2C[C@H]3c4[nH]c5ccccc5c4CCN3C[C@@H]2CC[C@@H]1O | inactive
14 | Clc1ccc(Cn2c(CN3CCCC3)nc3ccccc32)cc1 | inactive
15 | C[N+](C)(C)CC(=O)O | inactive
16 | CN(C)CCC(c1ccccc1)c1ccccn1 (configuration not stated) | inactive
17 | CCCCC1C(=O)N(c2ccccc2)N(c2ccccc2)C1=O | inactive
18 | COc1ccccc1N1CCN(CCCNc2cc(=O)n(C)c(=O)n2C)CC1 | inactive
19 | Cc1cccc(C)c1OCC(C)N (configuration not stated) | inactive
20 | CC[C@]1(O)C[C@@H]2CN(CCc3c([nH]c4ccccc34)[C@@](C(=O)OC)(c3cc4c(cc3OC)N(C)[C@H]3[C@@](O)(C(=O)OC)[C@H](OC(C)=O)[C@]5(CC)C=CCN6CC[C@]43[C@@H]65)C2)C1 | inactive
21 | CC1=C(/C=C/C(C)=C/C=C/C(C)=C/C(=O)Nc2ccc(O)cc2)C(C)(C)CCC1 | inactive
22 | O=C1NCC2(CCN(CCc3ccccc3)CC2)O1 | inactive
23 | NCCS | inactive
24 | O=C1NC(=O)C(c2ccccc2)(c2ccccc2)N1 | inactive
25 | O=C(O)CCc1nc(-c2ccccc2)c(-c2ccccc2)o1 | inactive
26 | C[N+](C)(C)CCCCCC[N+](C)(C)C | inactive
27 | CC(C)NCC(O)COc1cccc2[nH]ccc12 (configuration not stated) | inactive
